{
  "source": "PubChem BioAssay (NCI)",
  "note": "Compounds without any hit were thinned out: in the full panel of roughly 83,000, 20% have a hit.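 Step 1: grow cells in 96-well plates. Step 2: add test compound at a single concentration. Step 3: incubate 48 h. Step 4: record percent growth.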 Activity calls are given as the source filed them.",
  "data": [
    {"tested_on": "U251 CNS", "assay": "NCI-60 one-dose screen, 48 h (100 = growth as untreated, 0 = no growth, -100 = all killed)", "conditions": "10 µM unless noted", "protocol": "Growth inhibition of the U251 human tumor cell line is measured as a screen for anti-cancer activity. Cells are grown in 96 well plates and exposed to the test compound for 48 hours. Compounds are tested at a single concentration, which is 10^-5 M for most compounds. The reported endpoint is percent growth (GI% or GIPRCNT), where numbers from 0 - 100% represent growth inhibition, and numbers from -100% - 0 represent cell death. For example, a value of 40 represents 60% growth inhibition. A value of 0 means no net growth occurred over the course of the experiment. A value of -40 indicates 40% of cells at the beginning of the experiment died by the end of the experiment. A value of -100 means all cells are dead at the end of the experiment.\nNCI-60 Human Tumor Cell Lines Screen was performed using the standard one-dose NCI protocol, which is described in more detail at https://dtp.cancer.gov/discovery_development/nci-60/default.htm.\nCompounds with GIPRCNT values below 10 were considered active. Activity score was based on GIPRCNT using the following formula: […]\nScore is 0 for GIPRCNT values of 100 or above, 50 for GIPRCNT values of 0, and 100 for GIPRCNT values of -100.", "values": [
      {"molecule": "O=C1/C(=C/c2ccc(Cl)cc2)CN(Cc2cn(CCNc3ccnc4cc(Cl)ccc34)nn2)C/C1=C\\c1ccc(Cl)cc1", "growth": "-100% (active)"},
      {"molecule": "COc1ccc(Nc2[nH]n3c(=O)cc(-c4ccccc4)nc3c2C(=O)Nc2ccc(C)cc2)c(OC)c1", "growth": "60.3% (inactive)"},
      {"molecule": "CN(C)c1cccc2c(S(=O)(=O)/N=C(\\N)Nc3nc4ccccc4s3)cccc12", "growth": "55.4% (inactive)"},
      {"molecule": "COc1ccc(-c2nc(/C=N/Nc3cc(C)nc4ccc(Br)cc34)c(C)o2)cc1", "growth": "-85.8% (active)"},
      {"molecule": "NC1=C(/C(N)=N/O)C(c2ccccc2)c2ccc3ccccc3c2O1", "note": "(stereo not given)", "growth": "19.6% (inactive)"},
      {"molecule": "COc1cccc(-c2nc3sccn3c2-c2ccnc(NCCCNS(=O)(=O)c3ccc(F)cc3)c2)c1", "growth": "55.5% (inactive)"},
      {"molecule": "CCc1ccc(-c2ccc(=O)n(-c3ccc(S(N)(=O)=O)cc3)n2)cc1", "growth": "35% (inactive)"},
      {"molecule": "O=S(=O)(NCCNc1nccc(-c2c(-c3ccc(F)cc3)nc3sccn23)n1)c1ccc(F)cc1", "growth": "79.8% (inactive)"},
      {"molecule": "CC(O)CN1CCCCC1", "note": "(stereo not given)", "growth": "99.6% (inactive)"},
      {"molecule": "COc1ccc(-c2ccc(-c3ccc(C(=N)N)cn3)s2)cc1OC", "growth": "88.3% (inactive)"},
      {"molecule": "CCN(CC)CCOC(=O)C(c1ccccc1)(c1ccccc1)C(C)C", "growth": "87.2% (inactive)"},
      {"molecule": "COc1cc(-c2nn(-c3cccc(NC(=O)c4cccc(C(F)(F)F)c4)c3)cc2-c2ccncc2)ccc1Cl", "growth": "13.1% (inactive)"},
      {"molecule": "COc1cc(/C(C#N)=C/c2ccc3c(c2OC)OCO3)cc2c1OCO2", "growth": "18.9% (inactive)"},
      {"molecule": "CC(=O)Oc1cccc(S(=O)(=O)n2cc(C(=O)C(=O)Nc3ccncc3)c3ccccc32)c1", "growth": "93.1% (inactive)"},
      {"molecule": "COc1ccc(/C=C/c2c(C(C)=O)c(C)nc3ccccc23)cc1", "growth": "94.8% (inactive)"},
      {"molecule": "Cc1cccc(/C=N/Nc2cc(C)c3cccc(C)c3n2)n1", "growth": "78.6% (inactive)"},
      {"molecule": "CCn1c2ccccc2c2cc(NC(=O)Nc3ccc([N+](=O)[O-])cc3C)ccc21", "growth": "31.5% (inactive)"},
      {"molecule": "CCOC(=O)CN1/C(=N/c2sc3c(c2C(=O)OCC)CCN(C(=O)OCC)C3)SC(=O)/C1=C\\C(=O)OC", "growth": "85.3% (inactive)"},
      {"molecule": "Cc1ccc(N2CCN(C(C)C(N)=O)CC2)cc1", "note": "(stereo not given)", "growth": "107% (inactive)"},
      {"molecule": "C=C1C(=O)O[C@H]2[C@H]1CC/C(Cn1cc(CNC(=O)/C=C/c3c[nH]c4ccccc34)nn1)=C\\CC[C@@]1(C)O[C@@H]21", "growth": "94.3% (inactive)"},
      {"molecule": "ClC(Cl)c1nc(-c2cccnc2)n2nc(-c3ccccc3)cc2n1", "growth": "-32.7% (active)"},
      {"molecule": "Oc1ccccc1/C=N/NC(=S)NC1CC2C=CC1C2", "note": "(stereo not given)", "growth": "59.4% (inactive)"},
      {"molecule": "Cc1c(C(N)=O)sc2c1c(=O)n(Cc1ccccc1)c1nnc(Nc3ccccc3)n21", "growth": "97.2% (inactive)"},
      {"molecule": "CCOC(=O)C1C(=O)C=C(c2ccc(OC)cc2)CC1c1sc(N(C)Cc2ccccc2)nc1Cl", "note": "(stereo not given)", "growth": "84.8% (inactive)"},
      {"molecule": "COc1cc(C2NN=C3c4ccccc4CCC32)cc(OC)c1OC", "note": "(stereo not given)", "growth": "94.7% (inactive)"},
      {"molecule": "Nc1ncnc2c1c(-c1ccc(Oc3ccccc3)cc1)nn2C[C@@H]1SSC[C@@H]1O", "growth": "37.5% (inactive)"},
      {"molecule": "Cc1ccc(NS(=O)(=O)c2cc(C)ccc2C)cc1", "growth": "36.8% (inactive)"},
      {"molecule": "Clc1cc2c(nn1)Nc1ccccc1S2", "growth": "97.3% (inactive)"},
      {"molecule": "C=C1C(=O)O[C@H]2[C@H]1CC/C(Cn1cc(-c3cccc(Cl)c3)nn1)=C\\CC[C@@]1(C)O[C@@H]21", "growth": "-71.1% (active)"},
      {"molecule": "COc1ccc2c(c1)cn1c3ccc(OC)cc3[nH]c(=O)c21", "growth": "-90.3% (active)"},
      {"molecule": "Cc1cc(N/N=C/c2nc(-c3ccccc3)oc2C)c2cc(Cl)ccc2n1", "growth": "-76.9% (active)"},
      {"molecule": "Fc1ccc(Nc2nc(NCCNc3ccnc4cc(Cl)ccc34)nc(N3CCOCC3)n2)cc1", "growth": "39% (inactive)"},
      {"molecule": "O=c1ccn(C2CC(O)C(O)C(CO)O2)c(=O)[nH]1", "note": "(stereo not given)", "growth": "125% (inactive)"},
      {"molecule": "NC(=S)N/N=C(/CCN1CCCC1)CC(C1=C(O)C2=CCCCC2OC1=O)c1ccccc1", "note": "(stereo not given)", "growth": "88% (inactive)"},
      {"molecule": "CC(C)CC1NC(C)(C)CO1", "note": "(stereo not given)", "growth": "109% (inactive)"},
      {"molecule": "CC(=O)Nc1ccc(S(=O)(=O)n2ccc(-c3ccc4c(c3)CCC(C)(C)O4)n2)cc1", "growth": "66% (inactive)"},
      {"molecule": "CC1CN(c2oc(-c3ccccc3)nc2C#N)CC(C)O1", "note": "(stereo not given)", "growth": "103% (inactive)"},
      {"molecule": "C=C1C(=O)O[C@H]2[C@H]1CC/C(Cn1cc(CNC(=O)c3cc4ccccc4[nH]3)nn1)=C\\CC[C@@]1(C)O[C@@H]21", "growth": "67.6% (inactive)"},
      {"molecule": "O=[N+]([O-])c1ccc(OCCCOc2ccccc2)cc1", "growth": "90.7% (inactive)"},
      {"molecule": "COc1ccc(-n2c(=O)sc3c(Cl)nc(C)nc32)c(OC)c1", "growth": "51.6% (inactive)"}
    ]}
  ]
}
